USP17 block – human USP17-like deubiquitinase inhibition; A8MUK1; purified USP17, Ub-rhodamine cleavage fluorescence, 3 h; inhibition, % at 50 µM; 47,000 compounds, 6.5% hits; AID 1645855
USP28 inh – human USP28 deubiquitinase inhibition. Q96RU2. purified USP28, Ub-rhodamine cleavage fluorescence, 30 min. inhibition, % at 25 µM. 47,000 compounds, 3% hits. AID 1645857
USP10 inh – blocks human USP10 ubiquitin-rhodamine cleavage; purified USP10, Ub-rhodamine fluorescence, 60 min; inhibition, % at 20 µM; 47,000 compounds, 1.1% hits
USP30 block – human USP30 deubiquitinase inhibition | 47,000 compounds, 5.3% hits | purified USP30, Ub-rhodamine cleavage fluorescence | AID 1645860 | Q70CQ3 | inhibition, % at 25 µM
USP8 block – blocks human USP8 ubiquitin-rhodamine cleavage. 47,000 compounds, 4.2% hits. purified USP8, Ub-rhodamine cleavage fluorescence, 30 min. AID 1645853. inhibition, % at 20 µM. P40818
* = called active by the depositor. This is a sample that favours compounds with a hit; in the whole collection about 14% have one here. Rule as the data show it: active = inhibition above about 30%; inactive = the rest.

CC(=O)N(C)[C@@H]1[C@H]2[C@@H]3CCN2C[C@H]1O3 was read as USP17 block 5, USP28 inh 6, USP10 inh 0, USP30 block 13 and USP8 block 8.
For CC(=O)Nc1ccc(CN2CCC3(CC2)OC(=O)Nc2ccccc23)cc1 the results were USP17 block -22, USP28 inh -14, USP10 inh -10, USP30 block -80 and USP8 block 5.
Screening CC1CC[C@]2(NC1)O[C@H]1C[C@H]3[C@@H]4CC[C@H]5C[C@@H](O[C@@H]6O[C@H](CO)[C@H](O[C@@H]7O[C@H](CO)[C@@H](O)[C@H](O[C@@H]8OC[C@@H](O)[C@H](O)[C@H]8O)[C@H]7O[C@@H]7O[C@H](CO)[C@@H](O)[C@H](O)[C@H]7O)[C@H](O)[C@H]6O)CC[C@]5(C)[C@H]4CC[C@]3(C)[C@H]1[C@@H]2C (stereo partly specified) returned USP17 block 62*, USP28 inh 19, USP10 inh -11, USP30 block 41* and USP8 block -12.
Screening O=c1c2cc([N+](=O)[O-])ccc2nc(CNCC2CCCO2)n1-c1ccccc1F (stereo unspecified) returned USP17 block -26, USP28 inh -5, USP10 inh 0, USP30 block -5 and USP8 block -100.
`Cc1cc(OCC(=O)N2CCN(Cc3ccncc3)CC2)ccc1Cl` gave USP28 inh -4, USP10 inh -1, USP30 block -8 and USP8 block -14.
c1cc(-c2nccc(CN3CCCC4(CCCCC4)C3)n2)ccn1 was read as USP17 block 14, USP28 inh 7, USP10 inh 0, USP30 block 24 and USP8 block 37*.
For Cc1nn(Cc2ccccc2Cl)c(C)c1C(=O)Nc1ccc2c(c1)OCCO2 the results were USP17 block 9, USP28 inh 13, USP10 inh 0, USP30 block 6 and USP8 block 8.
`CN1C(=O)[C@@]23C[C@]4([C@@]56C[C@]78SS[C@](CO)(C(=O)N7[C@@H]5Nc5ccccc56)N(C)C8=O)c5ccccc5N[C@@H]4N2C(=O)[C@]1(CO)SS3` gave USP17 block -32, USP28 inh -6, USP10 inh 4, USP30 block 68* and USP8 block 1.
Screening COCC(O)C1OC(=O)C(O)CC2C=CC3C4OC2(/C(C)=C\C1C)C3C(O)C(COC)C4OC(=O)c1ccc[nH]1 (stereo unspecified) returned USP17 block 0, USP28 inh 9, USP10 inh 4, USP30 block 38* and USP8 block 3.
Screening O=C1N(c2ccccc2)c2ccccc2C12CCN(Cc1cccnc1)CC2 returned USP17 block -31, USP10 inh -3 and USP8 block -24.
Screening COC1=C(C2=C(OC)C(=O)c3cc4c(c(O)c3C2=O)C(=O)OC(C)C4)C(=O)c2c(cc3c(c2O)C(=O)OC(C)C3)C1=O (stereo unspecified) returned USP17 block 70*, USP28 inh 67*, USP10 inh -9, USP30 block -42 and USP8 block -27.
For O=C1NCC2(CCCN(Cc3ccncc3)C2)Oc2ccccc21 (stereo unspecified) the results were USP17 block -60, USP28 inh -66, USP10 inh -3, USP30 block -192 and USP8 block -4.
CO[C@@H]1C[C@H]2C=C[C@H]3[C@H]4O[C@]2(/C(C)=C/[C@@H](C)[C@@H]([C@H](C)O)OC1=O)[C@@H]3[C@H](O)[C@@H](C)[C@H]4O was read as USP17 block -10, USP28 inh -4, USP10 inh -1, USP30 block 9 and USP8 block 0.
Screening c1cnc(N2CCCC3(CN(Cc4cccnc4)CCO3)C2)nc1 (stereo unspecified) returned USP17 block -19, USP28 inh -5, USP10 inh -1, USP30 block -7 and USP8 block -104.

Bioassay records: PubChem, Buhrlage Lab, Dana-Farber Cancer Institute and Novartis Institutes for BioMedical Research (Cambridge, Mass)
